The list is not random: actives were taken first. Their share in the collection is about 2.1%.
TDP43 rescue: rescues yeast growth from TDP-43 toxicity. Potency, µM (series often up to 46.1 µM), inactives show at the highest dose growth rescue (activation), usual class: activators. TDP-43 expressing yeast growth rescue, BacTiter-Glo, 24 h. 410,000 compounds, 1.8% hits; also: % of control where 0% means no effect; nearly all actives have a fitted effect of over 50% in size
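Yeast cells expressing TDP-43 under galactose induction are exposed to compounds for 24 hr at 30 deg C. BacTiter-Glo luminescence measures growth, so protective compounds score as activators.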
FUS yeast rescue: FUS proteinopathy suppression in yeast. S. cerevisiae FUS-expressing, growth rescue, OD600, 24 h. Potency, µM (highest dose often 76.6 µM), usual class: activators. 390,000 compounds, 0.24% hits. AID 1347120;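 also: plate controls were DMSO vehicle for no effect and reference control for full effect; nearly all actives have a fitted effect of over 55% in size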
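Yeast expressing FUS under galactose induction, OD 0.005 in 2% galactose medium; compounds in a dilution series, 24 h at 30C. Growth rescue by absorbance at 600 nm; CP55940 positive control, DMSO negative.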
aSyn yeast inh: alpha-synuclein toxicity inhibition in yeast; 370,000 compounds, 0.14% hits; Potency, µM (highest dose often 46.1 µM), for inactives: top-dose growth rescue (activation), usual class: activators; Yeast expressing alpha-synuclein, growth rescue, BacTiter-Glo, 24 h; AID 652106; also: % of control where 0% means no effect; nearly all actives have a fitted effect of over 65% in size
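Screening used galactose-induced yeast with toxic alpha-synuclein levels, exposed to compound for 24 hr at 30 deg C. Cell growth, read with BacTiter-Glo luminescence, gave the measured signal.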
Abeta rescue: compounds reversing amyloid beta toxicity in yeast. yeast expressing A-beta42, growth rescue, OD600, 48 h; response scale: 0% DMSO, 100% iron-clioquinol control. Potency, µM (doses to about 46.1 µM), usual class: activators. 410,000 compounds, 0.063% hits. AID 1347071; also: nearly all actives have a fitted effect of over 55% in size
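Yeast growth medium received pinned compounds, then yeast cells expressing toxic A-beta were added; plates incubated at 30 C for 48 hr. Growth read as absorbance at 600 nm, normalized to DMSO and equimolar FeCl3 plus clioquinol controls.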
* = called active by the depositor; ! = a repeat was not active; [ ] = another dose, or the depositor's remark. Calls follow the shape of the dose curve; as a rule, active = well fitted curve in the direction sought with a large enough effect; inconclusive = small, poorly fitted or top-dose-only effect, or another doubt; inactive = no such curve, though single readings can be large; an effect the other way counts as inactive or inconclusive. Potency is read from the fitted curve at half-maximal effect.

What do the screens show for `COc1cc(Cl)c(C)cc1NC(=O)Cc1ccc(OC)c(OC)c1`?
TDP43 rescue: inconclusive; FUS yeast rescue: inactive; aSyn yeast inh: 4%; Abeta rescue: inactive

What do the screens show for `COCCNC(=O)C1(C)CCN(C(=O)c2ccc(OC)c(F)c2)C1` (stereo unspecified)?
TDP43 rescue: 4%; FUS yeast rescue: inactive; aSyn yeast inh: 2%; Abeta rescue: inactive

Results for COc1ccc(C(=O)O/N=C(\N)c2ccc(Cl)cc2)cc1 ?
TDP43 rescue: inconclusive; FUS yeast rescue: inactive; aSyn yeast inh: -40%; Abeta rescue: inactive

Results for COc1ccc(S(=O)(=O)N2CCC(c3nnc(-c4ccccc4C)o3)CC2)c(OC)c1 ?
TDP43 rescue: 0%; FUS yeast rescue: 32µM*; Abeta rescue: inactive

What do the screens show for `O=C(CS(=O)CC(=O)Nc1ccc(Cl)cc1)NCC1OCCc2ccccc21` (stereo unspecified)?
TDP43 rescue: -9%; FUS yeast rescue: inactive; aSyn yeast inh: -4%; Abeta rescue: inactive

Results for COc1ccccc1CC(=O)N1CCN(c2cccc(Cl)c2)CC1 ?
TDP43 rescue: 13µM*; FUS yeast rescue: inactive; aSyn yeast inh: 3%; Abeta rescue: inactive

What do the screens show for `COc1ccc(OC)c2sc(N3CCN(C(=O)c4ccco4)CC3)nc12`?
TDP43 rescue: 13%; FUS yeast rescue: inactive; Abeta rescue: inactive

How did Oc1ccccc1-c1cc(-c2cccc(F)c2)n[nH]1 do in these assays?
TDP43 rescue: 3.2µM*; FUS yeast rescue: inactive; aSyn yeast inh: 2%; Abeta rescue: inactive

How did CCOC(=O)C1CCCc2c1[nH]c1ccc(Cl)cc21 (stereo unspecified) do in these assays?
TDP43 rescue: 13µM*; FUS yeast rescue: inactive; aSyn yeast inh: 1%; Abeta rescue: inconclusive

What do the screens show for `Cc1occc1C(=O)N1CCN(c2ccc(Cl)cc2)CC1`?
TDP43 rescue: 10µM*; FUS yeast rescue: inactive; aSyn yeast inh: 7%; Abeta rescue: inactive

What do the screens show for `Cn1nnnc1SCC(=O)N1c2ccccc2Sc2ccc(Cl)cc21`?
TDP43 rescue: inconclusive; FUS yeast rescue: inactive; aSyn yeast inh: 5%; Abeta rescue: inactive

How did NC(=S)NN=C1CCC(C2CCCCC2)CC1 (stereo unspecified) do in these assays?
TDP43 rescue: 18%; FUS yeast rescue: inactive; aSyn yeast inh: -8%; Abeta rescue: 3.2µM*

Results for CC1(C)CC(NC(=S)NCc2ccco2)CC(C)(C)N1 ?
TDP43 rescue: 17%; FUS yeast rescue: inactive; aSyn yeast inh: -7%; Abeta rescue: inactive

Results for CCOc1ccccc1CNC(=O)c1cc2n(n1)CCCN(Cc1ccc(C)cc1)C2=O ?
TDP43 rescue: 35µM*; FUS yeast rescue: inconclusive; Abeta rescue: inconclusive

Results for CCOc1ccccc1C(=O)OCC(=O)Nc1nnc(-c2ccccc2)o1 ?
TDP43 rescue: 22µM*; FUS yeast rescue: inactive; aSyn yeast inh: inconclusive; Abeta rescue: inconclusive

How did CCc1ccc(-c2cc(C)no2)cc1S(=O)(=O)Nc1ccc(Cl)cc1 do in these assays?
TDP43 rescue: 22µM*; FUS yeast rescue: inconclusive; Abeta rescue: inactive

Results for CN(CC1COc2ccccc2O1)C(=O)CSc1ncnc2sccc12 (stereo unspecified) ?
TDP43 rescue: 18µM*; FUS yeast rescue: inconclusive; aSyn yeast inh: 10%[1.84 µM]; Abeta rescue: inactive

Results for CC(=O)Nc1ccc(N=Nc2ccccc2)cc1 ?
TDP43 rescue: 10µM*; aSyn yeast inh: -12%; Abeta rescue: inactive

How did O=C(COC(=O)c1ccccc1-c1nc2ccccc2s1)NC1CCS(=O)(=O)C1 (stereo unspecified) do in these assays?
TDP43 rescue: -12%; aSyn yeast inh: 0%; Abeta rescue: inactive

Results for Cc1cc(C)c(S(=O)(=O)NCCn2ccc3ccccc32)c(C)c1 ?
TDP43 rescue: 13µM*; FUS yeast rescue: inactive; aSyn yeast inh: inconclusive; Abeta rescue: inconclusive

How did COc1ccc(CNC(=O)c2cc(COc3c(F)cccc3F)on2)cc1OC do in these assays?
TDP43 rescue: 4%; FUS yeast rescue: inactive; aSyn yeast inh: -4%; Abeta rescue: inactive

How did COc1cccc(-c2nc(C(=O)NCC3CCCO3)cc3c2[nH]c2ccccc23)c1 (stereo unspecified) do in these assays?
TDP43 rescue: 20µM*; FUS yeast rescue: inactive; aSyn yeast inh: inconclusive; Abeta rescue: inactive

How did Cc1ccccc1OCC(=O)N/N=C/c1ccc([N+](=O)[O-])o1 do in these assays?
TDP43 rescue: 11%; FUS yeast rescue: inactive; aSyn yeast inh: 5%; Abeta rescue: inactive

How did CCOc1cc(S(=O)(=O)NCc2ccc3c(c2)OCO3)c(C)cc1C do in these assays?
TDP43 rescue: 19%; FUS yeast rescue: inactive; aSyn yeast inh: 7%; Abeta rescue: inactive

What do the screens show for `O=C(Nc1nccs1)C1CCN(S(=O)(=O)c2c(Cl)cccc2Cl)CC1`?
TDP43 rescue: 14µM*; FUS yeast rescue: inactive; aSyn yeast inh: 5%; Abeta rescue: inconclusive

Results for COc1ccc([N+](=O)[O-])cc1NC1C2CC3CC(C2)CC1C3 (stereo unspecified) ?
TDP43 rescue: -2%; FUS yeast rescue: inactive; aSyn yeast inh: -20%; Abeta rescue: inactive

How did O=C(Nc1ccccc1N1CCCC1)c1cc(S(=O)(=O)N2CCOCC2)ccc1Cl do in these assays?
TDP43 rescue: 23%; FUS yeast rescue: inactive; aSyn yeast inh: 0%; Abeta rescue: inactive

What do the screens show for `O=C(CN1CCN(c2nc(-c3ccccc3)cs2)CC1)NNC(=O)c1ccc(Br)cc1`?
TDP43 rescue: -26%; FUS yeast rescue: inactive; aSyn yeast inh: 0%; Abeta rescue: inactive

What do the screens show for `CC(C)Cn1cc(C(=O)N2CCN(c3cccc(Cl)c3)CC2)c2c3ccccc3n(C)c2c1=O`?
TDP43 rescue: -10%; FUS yeast rescue: 35µM*; Abeta rescue: inactive

How did CC(/C=C/c1ccco1)=N/NC(=O)OC(C)(C)C do in these assays?
TDP43 rescue: 26%; aSyn yeast inh: -2%; Abeta rescue: inactive

How did CCCCC(c1nnnn1CC1CCCO1)N1CCN(c2cccc(C)c2C)CC1 (stereo unspecified) do in these assays?
TDP43 rescue: 2%; FUS yeast rescue: inactive; aSyn yeast inh: 0%; Abeta rescue: inactive

What do the screens show for `CCN(CC)c1ccc2cc(-c3nc(-c4cc(OC)c(OC)c(OC)c4)no3)c(=O)oc2c1`?
TDP43 rescue: 9%; FUS yeast rescue: inactive; Abeta rescue: inactive

What do the screens show for `COc1cccc(OCC(=O)NC2CC(=O)N(c3cccc(OC)c3)C2)c1` (stereo unspecified)?
TDP43 rescue: 9%; FUS yeast rescue: inactive; Abeta rescue: inactive

How did CC(C)N(C(=O)[C@H]1C[C@H](CC(=O)NCc2ccco2)C(=O)N2CCc3c([nH]c4ccc(Cl)cc34)[C@]12C)C(C)C do in these assays?
TDP43 rescue: 35µM*; FUS yeast rescue: inconclusive; aSyn yeast inh: 22%; Abeta rescue: inactive

Results for O=C(COc1ccccc1Cl)N1CCc2ccccc2C1 ?
TDP43 rescue: 13µM*; FUS yeast rescue: inactive; aSyn yeast inh: -4%; Abeta rescue: inactive
